The entries come from a sample that favours hits as a whole.
HttQ103 aggreg: reduces HttQ103-GFP aggregates in PC12 cells. PC12 HttQ103-GFP aggregates, Acumen cytometry, 40 h. Potency, µM (titrated, usually from 46.1 µM), hits mostly inhibitors. 1.1% of 220,000 active; note: nearly all actives have a fitted effect of over 60% in size
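PC12/HTTQ103-GFP, ecdysone-inducible; teb 100 nM; cpd qHTS titration; GFP aggregates read on laser cytometer, Ex 488/Em 500-530 nm.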
Epigenetic derep: epigenetic control regulation, reporter derepression. Potency, µM (top dose mostly 53.9 µM), actives largely listed as activators. AID 1865. murine LDR cells, GFP reporter derepression, 30 h. 0.2% of 280,000 active; note: nearly all actives have a fitted effect of over 60% in size
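In this reporter-derepression format, murine cells bearing a silenced integrated CMV-GFP locus incubate with test compound (30 h, 37 C), then are washed and imaged; fluorescent objects of 20–120 um count as induced cells.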
Anesthetic bind: binds horse apoferritin like a general anesthetic | 0.074% of 350,000 active | P02791 | apoferritin/1-aminoanthracene competitive binding, fluorescence | Potency, µM (highest dose often 77.5 µM), usual class: inhibitors; note: nearly all actives have a fitted effect of over 20% in size
Target sequence (P02791 2-175 limits assumed): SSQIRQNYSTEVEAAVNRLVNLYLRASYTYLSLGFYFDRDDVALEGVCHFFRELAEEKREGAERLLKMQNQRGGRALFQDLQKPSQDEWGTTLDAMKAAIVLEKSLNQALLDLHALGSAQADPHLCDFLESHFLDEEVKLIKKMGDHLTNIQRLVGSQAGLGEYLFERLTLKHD
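Concentration-response curves derived by four-parameter Hill fitting of normalized fluorescence, where compounds displaced 1-AMA from 10 uM horse apoferritin following a brief 10 min room-temperature incubation; propofol titration acted as positive control.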
PINK1 modulator: changes PINK1 expression | 0.2% of 410,000 active | Potency, µM (doses to about 76.6 µM), hits mostly activators | PINK1 immunofluorescence, high-content cytometry, 24 h; active = well fitted activation curve with a large enough effect; inconclusive = small, poorly fitted or top-dose-only effect; cell line not stated here; note: nearly all actives have a fitted effect of over 65% in size
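Cells are seeded, rested 12 hours, then given compound at five concentrations or DMSO for 24 hours. After fixation, blocking and antibody staining, PINK1 amount and mitochondrial localization are scored; CCCP serves as control.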
HTT cytoprotect: Huntington cell model cytoprotection by ATP luminescence; 0.14% of 230,000 active; PC12 HTT-Q103 induced, cytoprotection, ATP luminescence, 40 h; AID 1471; Potency, µM (series often up to 56.4 µM), actives largely listed as activators; note: nearly all actives have a fitted effect of over 45% in size
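Compounds were screened for protection of PC12 cells against cell death after tebufenozide induction (100 nM final) of mutant Huntingtin exon 1 (Q103) fused to GFP.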
TSG101-PTAP inh: blocks PTAP/TSG101 interaction to inhibit HIV-1 budding. Q99816. Fluorescence polarization, FITC-PTAP peptide / Tsg101 binding. Potency, µM (top dose mostly 115 µM), actives largely listed as inhibitors. 340,000 tested, under 10 active. AID 493005; active = well fitted inhibition curve with a large enough effect in the main read-out, with a control signal flat, not every such curve was filed as active; inconclusive = small, poorly fitted or top-dose-only effect, or effect the other way, or a change in a side signal; inactive = no such curve, though single readings can be large or run the other way
Target sequence (Q99816 whole entry, looked up): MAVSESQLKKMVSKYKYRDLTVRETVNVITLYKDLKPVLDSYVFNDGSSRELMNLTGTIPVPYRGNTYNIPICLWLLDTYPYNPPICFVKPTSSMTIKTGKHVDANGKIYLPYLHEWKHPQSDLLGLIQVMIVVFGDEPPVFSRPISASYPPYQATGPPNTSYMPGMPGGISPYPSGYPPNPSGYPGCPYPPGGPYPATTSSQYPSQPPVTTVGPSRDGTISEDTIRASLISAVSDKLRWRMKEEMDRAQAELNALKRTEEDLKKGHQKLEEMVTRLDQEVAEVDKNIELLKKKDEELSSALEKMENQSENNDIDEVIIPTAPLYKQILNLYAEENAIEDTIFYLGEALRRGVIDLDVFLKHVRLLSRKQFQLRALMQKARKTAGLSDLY
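Steps: Tsg101 binding domain dispensed (10 uM final), compounds pinned in DMSO, FITC-labeled PTAP-motif peptide added (50 nM final); after 20 min binding at room temperature, polarization measured.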
Numbers stand for hits; [ ] = dose if it differs, or a comment. Unless noted, calls come from the whole dose curve; as a rule, active = well fitted curve in the direction sought with a large enough effect; inconclusive = small, poorly fitted or top-dose-only effect, or another doubt; inactive = no such curve, though single readings can be large; an effect the other way counts as inactive or inconclusive.

Screening CC(OC(=O)c1ccccc1OCC(=O)Nc1ccc(Br)cc1)C(=O)NC1CCCC1 (centres undefined) returned PINK1 modulator inactive.
`Cc1ccc2nc(N3CCCCCC3)c(CN(CC3CCCO3)C(=O)c3cncs3)cc2c1` (centres undefined) gave PINK1 modulator inactive.
For COc1cc(CNCCNC(=O)c2nonc2N)ccc1OCc1ccc(Cl)cc1 the results were HttQ103 aggreg inactive[9.22 µM], Epigenetic derep inactive, Anesthetic bind 12.6µM, PINK1 modulator inactive, HTT cytoprotect inactive[10 µM] and TSG101-PTAP inh inactive.
For Cc1ccc(NC(=S)NNc2ncc(C(F)(F)F)cc2Cl)c(C)c1 the results were HttQ103 aggreg inconclusive, Epigenetic derep inactive, Anesthetic bind inactive, PINK1 modulator inactive, HTT cytoprotect inactive and TSG101-PTAP inh inactive.
Screening CCCS(=O)(=O)NCc1c(C)ncc2c1CCN(C(=O)c1ccc3[nH]c4c(c3c1)CCCC4)C2 returned PINK1 modulator inactive.
N#Cc1c(C(F)(F)F)cc(-c2ccccc2)nc1SCC(=O)Nc1sc2c(c1C#N)CCC2 was read as HttQ103 aggreg inactive, Epigenetic derep inactive, Anesthetic bind inactive, PINK1 modulator 12.6µM, HTT cytoprotect inconclusive and TSG101-PTAP inh inactive.
Screening O=S(=O)(Nc1cccnc1)c1ccc(C2CCCCC2)cc1 returned HttQ103 aggreg 2.82µM, Epigenetic derep inactive, Anesthetic bind inconclusive, PINK1 modulator inactive, HTT cytoprotect inactive[10 µM] and TSG101-PTAP inh inactive.
Screening COc1ccc(OC)c(C(=O)N2CCc3c(cnc(C)c3CNS(=O)(=O)N(C)C)C2)c1 returned PINK1 modulator inactive.
CCCCn1c(NCc2cc(Cl)ccc2O)nc2ccccc21 was read as Epigenetic derep inactive, Anesthetic bind inactive and PINK1 modulator inconclusive.
Cc1occc1C(=O)N/N=C/C1=C(N2CCOCC2)C(=C\c2ccc(Cl)cc2Cl)/CC1 was read as HttQ103 aggreg inactive, Epigenetic derep inconclusive, Anesthetic bind inactive, PINK1 modulator 32µM and TSG101-PTAP inh inactive.
Screening CC(C)(C)Cc1c(-c2ccc(C#N)cc2)nc2c(Cl)cc(C(F)(F)F)cn12 returned PINK1 modulator 35µM.
`CN(CCCS(=O)(=O)[O-])c1ccc(/C=C/c2ccc3ccccc3[n+]2C)cc1` gave Anesthetic bind inactive, PINK1 modulator inactive and TSG101-PTAP inh inactive.
Screening O=C(Oc1c(CN2CCOCC2)cc(Cl)c2cccnc12)c1ccc(F)cc1 returned HttQ103 aggreg 1µM, Epigenetic derep inconclusive, Anesthetic bind inactive, PINK1 modulator inactive, HTT cytoprotect inactive[10 µM] and TSG101-PTAP inh inactive.
COc1cccc(S(=O)(=O)N2CCN(c3nc(-c4cccs4)nc4ccccc34)CC2)c1 was read as PINK1 modulator inactive.
For Cc1nc([N+](=O)[O-])c(SCC(N)=O)n1Cc1ccccc1 the results were HttQ103 aggreg inactive[9.22 µM], Epigenetic derep inactive, Anesthetic bind inactive, PINK1 modulator inactive, HTT cytoprotect inactive[10 µM] and TSG101-PTAP inh inactive.
Screening c1ccc(-c2nc3nonc3nc2-c2ccccc2)cc1 returned HttQ103 aggreg 3.16µM, Epigenetic derep inactive, Anesthetic bind inconclusive, PINK1 modulator inactive, HTT cytoprotect inactive and TSG101-PTAP inh inactive.
NS(=O)(=O)c1ccc(NC(=O)c2ccc3c(c2)OCO3)cc1 was read as Anesthetic bind inactive, PINK1 modulator inactive and TSG101-PTAP inh inactive.
For NS(=O)(=O)c1ccc(NC(=O)c2ccc3c(c2)CCCC3)cc1 the results were Anesthetic bind inactive, PINK1 modulator 40µM and TSG101-PTAP inh inactive.
`CCOc1ccc(NC(=O)CSc2nc(-c3ccc(F)cc3)cc(C(F)(F)F)c2C#N)cc1` gave Epigenetic derep inactive, Anesthetic bind inactive and PINK1 modulator inactive.
O=C(Nc1cnn(Cc2ccccc2)c1)NC12CC3CC(CC(C3)C1)C2 was read as HttQ103 aggreg inconclusive, Epigenetic derep inactive, Anesthetic bind 15.8µM, PINK1 modulator inactive, HTT cytoprotect inactive and TSG101-PTAP inh inactive.
Screening Cc1cc(C)cc(NC(=S)NC(=O)C2CC2)c1 returned Anesthetic bind inactive, PINK1 modulator inactive and TSG101-PTAP inh inactive.
Screening CCc1nc2cc(C(=O)N(C)C3CCOC3)cc(NC(=O)c3ccccc3OC)c2n1C (centres undefined) returned PINK1 modulator inactive.
`CCCCn1c(NCc2cc(C)ccc2O)nc2ccccc21` gave PINK1 modulator 16µM.
CCCN1C(=O)/C(=C/c2ccncc2)SC1=S was read as HttQ103 aggreg inactive, Epigenetic derep inactive, Anesthetic bind inactive, PINK1 modulator inactive, HTT cytoprotect inactive[10 µM] and TSG101-PTAP inh inactive.
Cc1ncc(CC(=O)n2cc(C(=O)c3cc(F)ccc3O)cn2)s1 was read as HttQ103 aggreg inactive, Epigenetic derep inactive, Anesthetic bind inactive, PINK1 modulator inactive, HTT cytoprotect inactive and TSG101-PTAP inh inactive.
`COc1ccc(C(C(=O)NC2CCCCC2)N(C(=O)CCl)c2ccc(OC)cc2)cc1` (centres undefined) gave HttQ103 aggreg inconclusive, Epigenetic derep inactive, Anesthetic bind inactive, PINK1 modulator inactive, HTT cytoprotect inactive[10 µM] and TSG101-PTAP inh inactive.
`COc1cccc(C#Cc2c(C=O)n(C)c3ccccc23)c1` gave PINK1 modulator 40µM and TSG101-PTAP inh inactive.
Screening N#C/C(=N\Nc1ccc(S(=O)(=O)N2CCOCC2)cc1)C(N)=S returned HttQ103 aggreg inactive[9.22 µM], Epigenetic derep inactive, Anesthetic bind inactive, PINK1 modulator inactive, HTT cytoprotect inactive[10 µM] and TSG101-PTAP inh inactive.
For O=[N+]([O-])c1cnc2ccccn12 the results were HttQ103 aggreg inactive[9.22 µM], Epigenetic derep inactive, Anesthetic bind inactive, PINK1 modulator inactive, HTT cytoprotect 3.98µM and TSG101-PTAP inh inactive.
Screening COc1cc(C(=O)Nc2nc3ccccc3s2)ccc1OCc1c(C)noc1C returned HttQ103 aggreg inactive, Epigenetic derep inactive, Anesthetic bind inactive, PINK1 modulator inactive, HTT cytoprotect inactive and TSG101-PTAP inh inactive.
For CCCCCC1CC(CC(=O)Nc2ccc([N+](=O)[O-])cc2)OC1=O (centres undefined) the results were HttQ103 aggreg inactive[9.22 µM], Epigenetic derep inconclusive, Anesthetic bind inconclusive, PINK1 modulator inactive, HTT cytoprotect inactive[10 µM] and TSG101-PTAP inh inactive.
CCOC(=O)c1nnc(-c2ccc(C)cc2)nc1Oc1ccccc1Cl was read as HttQ103 aggreg 22.4µM, Epigenetic derep inconclusive, Anesthetic bind inactive, PINK1 modulator inactive and TSG101-PTAP inh inactive.
For Clc1ccc(Nc2ncnc3c2cnn3-c2ccccc2)cc1 the results were HttQ103 aggreg 3.5µM, Epigenetic derep inactive, Anesthetic bind inactive, PINK1 modulator inactive, HTT cytoprotect inactive and TSG101-PTAP inh inactive.

Assay outcomes: PubChem BioAssay, National Center for Advancing Translational Sciences (NCATS)
